The list is not random: actives were taken first. Their share in the collection is about 4.7%.
HTT prom inh: inhibitors of huntingtin promoter activity; Potency, µM (highest dose often 57.5 µM), for inactives: top-dose activity change, negative = inhibition, actives largely listed as inhibitors; 0.93% of 48,000 active; AID 1508623; HEK293 HTT promoter firefly luciferase reporter, 24 h; also: potency is read from the fitted curve at half-maximal effect; nearly all actives have a fitted effect of over 50% in size
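Luminescence was read after Dual-Glo reagent and a 10 min room-temperature incubation. Values were normalized to vehicle (0% activity) and zero RLU (-100% activity). Reporter HEK293 cells had been exposed to compounds (up to 57.5 uM final) for 24 h.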
DRV1 agonist: agonists of human resolvin D1 receptor DRV1 (GPR32) | O75388 | CHO-K1 GPR32 beta-arrestin PathHunter luminescence, 90 min; zero percent set by DMSO-only wells | activation, % at 76.9 µM | 2.5% of 48,000 active | AID 1346428;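 active = activation of at least 60% and not above a set upper limit, about 1 call in 100 departs from these limits; inconclusive = activation of 40% to 60%, or above that upper limit; inactive = activation under 40%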; also: 0% is about no effect
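PathHunter enzyme-fragment complementation, CHO-K1 GPR32 stable line; 2,500 cells/well, overnight attach; cpd 90 min 37 °C 5% CO2; detection reagent 1 h RT; chemiluminescence. DMSO = EC0.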
GALC G270D up: raises human GALC G270D mutant activity in cells; 0.1% of 45,000 active; 145M-Twi-hGALC-G270D cells, HMU-beta-Gal fluorescence, 48 h; P54803; AID 1159614; Potency, µM (doses to about 57.5 µM), actives largely listed as activators; also: potency is read from the fitted curve at half-maximal effect; 0% is about no effect; nearly all actives have a fitted effect of over 65% in size
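qHTS, 1536-well; 145M-Twi-hGALC-G270D cells (WT line also made) in DMEM/F12 + 10% FBS; compound incubation on live cells; HMU-β-gal 0.1 mM final, pH 5.2, NaTC; carbonate stop; fluorescence increase = enhanced residual activity.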
NTMT1 inh: blocks human N-terminal methyltransferase 1 activity. Q9BV86. NTMT1 MTase-Glo SAH luminescence, purified enzyme. Potency, µM (top dose mostly 114 µM), without a hit: at the highest dose activity change, negative = inhibition, usual class: inhibitors. 2.5% of 59,000 active. AID 1645870;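 also: potency is read from the fitted curve at half-maximal effect; plate controls were DMSO vehicle for no effect and no enzyme for full effect; nearly all actives have a fitted effect of over 65% in size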
HTT-AS promoter: HTT-AS promoter activation. HEK293 HTT-AS promoter firefly luciferase reporter, 24 h; response scale: percent change from vehicle, -100% = no light. 0.24% of 48,000 active. Potency, µM (series often up to 57.5 µM), without a hit: at the highest dose activity change, positive = activation, actives largely listed as activators; also: potency is read from the fitted curve at half-maximal effect; nearly all actives have a fitted effect of over 55% in size
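Luminescence was read after Dual-Glo reagent and a 10 min room-temperature incubation. Values were normalized to vehicle (0% activity) and zero RLU (-100% activity). Reporter HEK293 cells had been exposed to compounds (up to 57.5 uM final) for 24 h.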
FH mod: Identification of activators of human fumarate hydratase by quantitative high-throughput screening; FH coupled MDH/diaphorase resazurin fluorescence, 15 min; Fumarate hydratase, mitochondrial (Homo sapiens), P07954; AID 1347055, 2019; Potency, µM (titrated, usually from 79.9 µM), inactives show top-dose activity change, negative = inhibition, actives largely listed as inhibitors; 0.22% of 54,000 active; also: potency is read from the fitted curve at half-maximal effect; % is scaled to controls: 0 for no effect and ±100 for the full control effect; the screen sought activators but most active calls are inhibition curves; nearly all actives have a fitted effect of over 45% in size
Target sequence (P07954 whole entry, looked up): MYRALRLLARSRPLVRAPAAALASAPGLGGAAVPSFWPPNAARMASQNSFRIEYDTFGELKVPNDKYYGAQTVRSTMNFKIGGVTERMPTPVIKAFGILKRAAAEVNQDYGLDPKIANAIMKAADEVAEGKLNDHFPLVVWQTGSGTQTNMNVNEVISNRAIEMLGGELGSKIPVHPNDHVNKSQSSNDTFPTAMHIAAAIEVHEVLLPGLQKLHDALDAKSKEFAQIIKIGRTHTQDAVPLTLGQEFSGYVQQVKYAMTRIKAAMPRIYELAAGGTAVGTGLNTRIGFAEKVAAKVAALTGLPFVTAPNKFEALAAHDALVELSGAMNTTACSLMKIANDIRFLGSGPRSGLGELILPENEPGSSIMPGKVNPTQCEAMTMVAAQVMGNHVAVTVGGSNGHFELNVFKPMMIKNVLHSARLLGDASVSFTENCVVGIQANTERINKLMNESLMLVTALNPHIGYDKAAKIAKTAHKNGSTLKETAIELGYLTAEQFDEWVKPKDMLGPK
Numbers without * were called inactive; i = inactive; u = inconclusive; x = no result given; ! = a repeat was not active; [ ] = another dose, or the depositor's remark. Unless noted, calls follow the shape of the dose curve; as a rule, active = well fitted curve in the direction sought with a large enough effect; inconclusive = small, poorly fitted or top-dose-only effect, or another doubt; inactive = no such curve, though single readings can be large; an effect the other way counts as inactive or inconclusive.

SMILES	HTT prom inh	DRV1 agonist	GALC G270D up	NTMT1 inh	HTT-AS promoter	FH mod
CCOc1ccc(NC(=O)Cn2c(=O)oc3cc(S(=O)(=O)N4CCC(C)CC4)ccc32)cc1	10µM*	117*	i	4%	-49%	-11%
CC(C)c1ccc(Nc2c(-c3ccccn3)nc3ccccn23)cc1	25µM*	-84	i	13%	-67%	22%
C#Cc1cnc2[nH]c(=O)n(C(CC)CC)c2n1	x	x	x	1%[57.5 µM]	x	16%
CCCN(CCC)C(=O)c1cc2c(=O)n3cccc(C)c3nc2s1	16%	4	20µM*	-22%	-5%	u
COc1ccccc1N1CCN(c2ccc(NC(=O)c3ccc(C)cc3)cc2C(=O)O)CC1	-20%	-1	i	u	7%	-10%
COCCN1C(=O)c2ccccc2NC1c1ccc(OC)c(COc2c(C)cc(NC(C)=O)cc2C)c1 (stereo not given)	x	x	x	13%	x	x
CC(=O)c1ccc(N2CCN(c3ncnc4c3nc3n4CCCC3)CC2)cc1	u	-6	i	1%	-32%	-22%
Cc1ccc(C)c(NC(=O)Cn2c(=O)oc3cc(S(=O)(=O)NCc4ccccc4)ccc32)c1	u	72*	i	11%	-33%	-2%
C=CC1C(OC2OC(CO)C(O)C(O)C2O)OC=C(C(=O)OC)C1CC(=O)OCC1C(C)C(O)CC1C(CO)COC(=O)CC1C(C(=O)O)=COC(OC2OC(CO)C(O)C(O)C2O)/C1=C\C (stereo not given)	x	x	x	-3%[12.6 µM]	x	6%[20.6 µM]
CC1Cc2cc(S(=O)(=O)NCc3ccc(N(C)C)cc3)ccc2N1C(=O)C1CCC1 (stereo not given)	x	11	x	x	x	x
CC(=O)c1[nH]c(C)c(C(=O)NCc2ccc(Cl)cc2)c1C	16µM*	3	i	0%	-50%	6%
COc1ccc(Cl)cc1NC(=O)COc1cccc2c(=O)n(C)ccc12	0%	-3	i	-6%	-7%	21%
CCCOc1ccccc1C(=O)Nc1ccc(-c2nc3ccc(C)cc3s2)cc1	-15%	4	i	7%	2.2µM*	-10%
COc1cc(NC(=O)c2c(C)nn(-c3ccc(F)cc3)c2-n2cccc2)cc(OC)c1	-20%	103*	i	u	-1%	-7%
O=C(O)c1ccc(-n2cccc2/C=C2\SC(=O)N(Cc3ccc(F)cc3)C2=O)cc1	x	x	x	79µM*	x	x
Cc1ccccc1CNC(=O)c1ccc2[nH]c(C)c(C)c2c1	3%	-10	i	79µM*	-10%	-4%
Cc1nc2scc(C)n2c(=O)c1S(=O)(=O)Nc1ccc(N2CCN(S(C)(=O)=O)CC2)cc1	x	80*	x	x	x	x
Cc1ccc2nc(/C(C#N)=C/c3ccc(-c4cccc(Cl)c4)o3)[nH]c2c1	-7%	4	i	u	-17%	-3%
CCc1ccc(NC(=O)Cn2nnc(-c3ccccc3N)n2)cc1	-15%	62*	i	2%	-11%	13%
COc1cc(OC)cc(-c2cc3nc(C)c(CCC(=O)NCc4ccccc4)c(C)n3n2)c1	2µM*	-19	i	-5%	-86%	u
Cc1ccc(S(=O)(=O)Nc2cnccc2C(=O)Nc2ccc(-c3nn[nH]n3)cc2)cc1	x	x	x	-4%	x	x
Cc1cc(N2CCN(C)CC2)nc2ccc(NC(=O)Nc3ccc(F)cc3)cc12	25%	30	i	u	9%	1%
CCCCc1ccc(-c2ccc(=O)n(CC(=O)NCCc3ccccc3)n2)cc1	x	x	x	5%	x	x
CN1CCN(c2cccc(Nc3nn4c(=O)c5ccc(N(C)C)cc5nc4s3)c2)CC1	x	x	x	50µM*	x	x
COc1ccc(Nc2cc(C(=O)NCCCN(C)Cc3ccccc3)c3ccccc3n2)c(OC)c1	u	65*	i	u	-12%	-15%
SMILES	HTT prom inh	DRV1 agonist	GALC G270D up	NTMT1 inh	HTT-AS promoter	FH mod
O=C(/C=C/c1cn(CC(O)CN2CCCCCC2)c2ccccc12)c1ccc(Br)cc1 (stereo not given)	-14%	88*	i	u	-26%	-9%
Cn1cc(C(=O)N2CCN(c3cccc(C(F)(F)F)c3)CC2)c2c3ccccc3n(C)c2c1=O	u	118*	i	8%	-41%	u
COc1ccc2[nH]cc(CCNC(=O)Nc3ccccc3)c2c1	-10%	67*	i	-4%	-16%	-6%
CCCc1nnc(-c2cnn(C)c2N)n1CCCn1ccnc1	x	x	x	8%	x	x
CCOc1ccc(-n2nc3ccc(NC(=O)COc4ccccc4)cc3n2)cc1	u	-2	i	u	-43%	10%
CCOC(=O)CSc1nc2ccc(NC(=O)COc3ccccc3C)cc2s1	6%	75*	i	7%	-3%	-1%
Cc1ccccc1Cn1c(SCc2ccc(C(=O)N3CCCCC3)cc2)nc2ccncc21	u	1	i	u	-13%	-15%
Cc1ccc(CNS(=O)(=O)c2ccc3[nH]c4c(c3c2)CCCC4)cc1	8%	72*	i	-27%	-16%	u
Cn1ccc2c(OCC(=O)NCc3ccccc3Cl)cccc2c1=O	-17%	86*	i	15%	-15%	-1%
Cc1ccc(CNS(=O)(=O)c2ccc3[nH]c4c(c3c2)CCCCC4)cc1	u	u	i	-3%	-25%	-14%
COc1ccc(CN2CCN(Cc3cc(=O)oc4cc(C)ccc34)CC2)c(OC)c1OC	-16%	-6	i	-7%	-26%	-21%

Compound activity deposited in PubChem by National Center for Advancing Translational Sciences (NCATS).
